Among the data in article PMC7862700, “An all-to-all approach to the identification of sequence-specific readers for epigenetic DNA modifications on cytosine” are binding signal values, retold here.

Test in all cases: DAPPL (digital affinity profiling via proximity ligation, sequencing); 10 mM Tris-HCl pH 7.5, 50 mM NaCl, 1 mM DTT, 4% glycerol, room temperature, 30 min; GST-TFs on glutathione beads, 16-mer random dsDNA library, 0.1% formaldehyde crosslink after washing; high values mean tight binding
The target of one test is T1, FLI1 (Homo sapiens, UniProt Q01543 1-452).
T1 sequence: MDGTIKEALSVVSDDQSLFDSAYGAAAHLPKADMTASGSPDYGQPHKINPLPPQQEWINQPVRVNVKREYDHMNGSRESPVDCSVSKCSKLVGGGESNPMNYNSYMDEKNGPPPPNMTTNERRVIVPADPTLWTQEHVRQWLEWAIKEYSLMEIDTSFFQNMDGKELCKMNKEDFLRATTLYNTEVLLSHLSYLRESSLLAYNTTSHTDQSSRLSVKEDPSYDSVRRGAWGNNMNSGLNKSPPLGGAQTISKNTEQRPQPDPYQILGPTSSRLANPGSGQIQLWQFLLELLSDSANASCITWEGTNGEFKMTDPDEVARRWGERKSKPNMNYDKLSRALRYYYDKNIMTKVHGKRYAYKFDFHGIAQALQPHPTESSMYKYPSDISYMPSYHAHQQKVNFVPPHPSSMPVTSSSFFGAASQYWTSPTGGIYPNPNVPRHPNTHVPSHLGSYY
The settings on record: protein: recombinant; tags: N-terminal GST; dsDNA, one strand shown. The gist of the method:
(§1)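 Human transcription factors were made in yeast as GST fusions, captured on glutathione beads and barcoded with DNA. With a tag-only sample included, the pool was incubated with 200 nmole of a random double-stranded 16-mer DNA library in Tris/NaCl/DTT/glycerol buffer at room temperature for 30 min, then crosslinked with 0.1% formaldehyde after washing, ligated by proximity, amplified and sequenced. For binding signal, each hexamer's read frequency for a factor is divided by its frequency for the tag-only sample.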

For a further test, the target named is T2, ELK1 (Homo sapiens, UniProt P19419 1-428).
T2 sequence: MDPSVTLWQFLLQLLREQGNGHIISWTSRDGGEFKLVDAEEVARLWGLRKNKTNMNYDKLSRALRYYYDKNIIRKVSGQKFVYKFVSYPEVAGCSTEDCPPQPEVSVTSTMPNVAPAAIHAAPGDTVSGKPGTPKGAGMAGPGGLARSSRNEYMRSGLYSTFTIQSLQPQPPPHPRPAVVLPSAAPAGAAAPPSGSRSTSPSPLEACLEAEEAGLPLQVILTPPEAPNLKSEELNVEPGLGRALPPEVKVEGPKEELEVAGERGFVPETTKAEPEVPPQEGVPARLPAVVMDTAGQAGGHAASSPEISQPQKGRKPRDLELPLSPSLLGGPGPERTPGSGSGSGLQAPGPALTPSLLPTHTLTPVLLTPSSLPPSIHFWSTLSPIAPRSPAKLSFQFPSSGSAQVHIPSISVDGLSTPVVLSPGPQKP
The following applies: protein: recombinant; tags: N-terminal GST; dsDNA, one strand shown. The gist of the method:
as §1

A further test has as its target T3, GABPA (Homo sapiens, UniProt Q06546 1-454).
T3 sequence: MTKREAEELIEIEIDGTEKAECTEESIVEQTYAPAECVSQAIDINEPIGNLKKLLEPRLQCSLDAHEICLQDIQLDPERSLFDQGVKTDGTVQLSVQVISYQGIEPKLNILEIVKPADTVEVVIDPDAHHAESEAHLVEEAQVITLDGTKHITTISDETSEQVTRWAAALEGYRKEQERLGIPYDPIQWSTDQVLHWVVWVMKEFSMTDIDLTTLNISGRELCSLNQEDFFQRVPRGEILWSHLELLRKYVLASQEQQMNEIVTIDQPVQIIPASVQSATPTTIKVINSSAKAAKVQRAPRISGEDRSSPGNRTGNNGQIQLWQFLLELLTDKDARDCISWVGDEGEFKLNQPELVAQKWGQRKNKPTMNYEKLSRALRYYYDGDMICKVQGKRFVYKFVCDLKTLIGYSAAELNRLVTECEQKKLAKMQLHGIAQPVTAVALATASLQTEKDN
The following applies: protein: recombinant; tags: N-terminal GST; dsDNA, one strand shown. The method, boiled down: as §1

The target in another test is T4, ERG (Homo sapiens, UniProt P11308 1-479).
T4 sequence: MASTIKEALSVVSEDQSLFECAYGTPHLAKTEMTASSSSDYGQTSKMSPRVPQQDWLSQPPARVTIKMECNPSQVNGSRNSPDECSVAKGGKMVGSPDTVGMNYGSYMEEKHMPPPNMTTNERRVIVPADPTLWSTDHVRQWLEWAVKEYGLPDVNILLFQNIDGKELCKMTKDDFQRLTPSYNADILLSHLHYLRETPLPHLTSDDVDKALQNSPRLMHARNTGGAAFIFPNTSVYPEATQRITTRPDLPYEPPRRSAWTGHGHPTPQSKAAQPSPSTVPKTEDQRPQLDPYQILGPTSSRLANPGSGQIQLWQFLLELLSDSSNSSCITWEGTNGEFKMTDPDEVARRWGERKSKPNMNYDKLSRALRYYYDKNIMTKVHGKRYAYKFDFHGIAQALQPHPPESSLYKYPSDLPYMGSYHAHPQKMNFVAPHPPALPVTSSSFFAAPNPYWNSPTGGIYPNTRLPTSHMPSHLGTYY
The settings on record: protein: recombinant; tags: N-terminal GST; dsDNA, one strand shown. The gist of the method:
as §1

The target of the next test is ELF1 (Homo sapiens, UniProt P32519 1-619). The following applies: protein: recombinant; tags: N-terminal GST; dsDNA, one strand shown. The method, boiled down: as §1
The next test addresses T5, EHF (Homo sapiens, UniProt Q9NZC4 1-300).
T5 sequence: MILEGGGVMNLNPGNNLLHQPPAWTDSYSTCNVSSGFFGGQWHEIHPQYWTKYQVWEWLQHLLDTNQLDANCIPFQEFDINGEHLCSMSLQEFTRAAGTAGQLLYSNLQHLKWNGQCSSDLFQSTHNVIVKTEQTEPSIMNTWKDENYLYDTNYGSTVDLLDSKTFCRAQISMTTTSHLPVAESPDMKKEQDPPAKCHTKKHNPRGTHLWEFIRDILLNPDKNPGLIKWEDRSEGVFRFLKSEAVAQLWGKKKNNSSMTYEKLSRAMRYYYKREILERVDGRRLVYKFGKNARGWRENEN
The following applies: protein: recombinant; tags: N-terminal GST; dsDNA, one strand shown. The method, boiled down: as §1

The next test has as its target SPI1 (Homo sapiens, UniProt P17947 1-270). The following applies: protein: recombinant; tags: N-terminal GST; dsDNA, one strand shown. The gist of the method: as §1
The target in another test is SPIB (Homo sapiens, UniProt Q01892 1-262). The settings on record: protein: recombinant; tags: N-terminal GST; dsDNA, one strand shown. The method, boiled down: as §1
Another test deals with T6, ELK3 (Homo sapiens, UniProt P41970 1-407).
T6 sequence: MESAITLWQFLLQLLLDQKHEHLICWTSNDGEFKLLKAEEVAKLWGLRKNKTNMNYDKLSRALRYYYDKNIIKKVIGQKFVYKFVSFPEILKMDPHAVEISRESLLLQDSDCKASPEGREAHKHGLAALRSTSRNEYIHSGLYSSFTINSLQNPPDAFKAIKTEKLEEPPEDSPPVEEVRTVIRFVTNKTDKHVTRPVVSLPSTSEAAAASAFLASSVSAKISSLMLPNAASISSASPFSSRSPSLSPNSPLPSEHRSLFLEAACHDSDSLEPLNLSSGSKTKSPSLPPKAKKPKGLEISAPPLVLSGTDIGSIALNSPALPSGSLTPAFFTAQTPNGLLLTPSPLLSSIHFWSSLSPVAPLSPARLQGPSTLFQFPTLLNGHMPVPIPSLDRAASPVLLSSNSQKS
The settings on record: protein: recombinant; tags: N-terminal GST; dsDNA, one strand shown. The method, boiled down:
as §1

A further test addresses T7, FEV (Homo sapiens, UniProt Q99581 1-238).
T7 sequence: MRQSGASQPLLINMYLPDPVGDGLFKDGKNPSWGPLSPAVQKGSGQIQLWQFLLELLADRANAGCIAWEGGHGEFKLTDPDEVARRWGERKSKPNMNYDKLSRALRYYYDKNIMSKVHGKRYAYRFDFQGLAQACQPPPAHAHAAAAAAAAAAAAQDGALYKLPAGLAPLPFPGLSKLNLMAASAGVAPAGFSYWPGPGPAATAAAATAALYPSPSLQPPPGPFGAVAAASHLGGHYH
The settings on record: protein: recombinant; tags: N-terminal GST; dsDNA, one strand shown. The gist of the method:
as §1

A further test addresses ETV5 (Homo sapiens, UniProt P41161 1-510). The settings on record: protein: recombinant; tags: N-terminal GST; dsDNA, one strand shown. The gist of the method: as §1
A further test concerns the target HSF1 (Homo sapiens, UniProt Q00613 1-529). The following applies: protein: recombinant; tags: N-terminal GST; chain copies: 3; dsDNA, one strand shown. The method, boiled down:
as §1

Another test deals with T8, SPIC (Homo sapiens, UniProt Q8N5J4 1-248).
T8 sequence: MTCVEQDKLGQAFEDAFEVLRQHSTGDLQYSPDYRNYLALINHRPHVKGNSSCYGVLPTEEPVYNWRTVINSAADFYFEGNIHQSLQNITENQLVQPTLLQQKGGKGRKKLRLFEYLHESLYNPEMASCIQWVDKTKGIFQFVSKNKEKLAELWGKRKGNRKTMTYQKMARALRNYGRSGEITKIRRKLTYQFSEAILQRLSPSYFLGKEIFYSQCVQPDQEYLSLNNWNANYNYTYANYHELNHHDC
The settings on record: protein: recombinant; tags: N-terminal GST; dsDNA, one strand shown. The gist of the method: as §1

For another test, the target named is ELF4 (Homo sapiens, UniProt Q99607 1-663). The settings on record: protein: recombinant; tags: N-terminal GST; dsDNA, one strand shown. The method, boiled down:
as §1

Another test concerns the target T9, ELK4 (Homo sapiens, UniProt P28324-2 1-405).
T9 sequence: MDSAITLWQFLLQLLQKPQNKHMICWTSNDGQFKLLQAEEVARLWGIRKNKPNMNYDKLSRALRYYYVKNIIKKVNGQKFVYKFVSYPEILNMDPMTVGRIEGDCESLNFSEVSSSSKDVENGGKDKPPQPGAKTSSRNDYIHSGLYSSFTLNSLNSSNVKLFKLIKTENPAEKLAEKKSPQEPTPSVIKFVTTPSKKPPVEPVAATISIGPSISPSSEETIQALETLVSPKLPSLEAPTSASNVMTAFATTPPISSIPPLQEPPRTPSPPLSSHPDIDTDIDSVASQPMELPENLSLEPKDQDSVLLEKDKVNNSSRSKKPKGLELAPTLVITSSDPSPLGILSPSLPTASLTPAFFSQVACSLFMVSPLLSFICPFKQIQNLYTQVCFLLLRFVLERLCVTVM
The settings on record: protein: recombinant; tags: N-terminal GST; dsDNA, one strand shown. The gist of the method: as §1

For the next test, the target named is T10, ETV2 (Homo sapiens, UniProt O00321 1-342).
T10 sequence: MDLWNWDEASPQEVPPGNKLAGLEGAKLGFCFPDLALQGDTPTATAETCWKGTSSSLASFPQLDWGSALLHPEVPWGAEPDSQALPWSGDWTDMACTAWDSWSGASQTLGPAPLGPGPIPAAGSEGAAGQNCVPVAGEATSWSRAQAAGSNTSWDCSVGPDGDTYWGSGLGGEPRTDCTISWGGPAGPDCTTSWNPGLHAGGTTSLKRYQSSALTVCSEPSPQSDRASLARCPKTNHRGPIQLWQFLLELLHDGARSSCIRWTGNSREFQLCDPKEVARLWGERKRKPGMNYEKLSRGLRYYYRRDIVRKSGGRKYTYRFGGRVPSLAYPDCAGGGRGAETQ
The settings on record: protein: recombinant; tags: N-terminal GST; dsDNA, one strand shown. The gist of the method: as §1

A further test addresses T11, ELF3 (Homo sapiens, UniProt P78545 1-371).
T11 sequence: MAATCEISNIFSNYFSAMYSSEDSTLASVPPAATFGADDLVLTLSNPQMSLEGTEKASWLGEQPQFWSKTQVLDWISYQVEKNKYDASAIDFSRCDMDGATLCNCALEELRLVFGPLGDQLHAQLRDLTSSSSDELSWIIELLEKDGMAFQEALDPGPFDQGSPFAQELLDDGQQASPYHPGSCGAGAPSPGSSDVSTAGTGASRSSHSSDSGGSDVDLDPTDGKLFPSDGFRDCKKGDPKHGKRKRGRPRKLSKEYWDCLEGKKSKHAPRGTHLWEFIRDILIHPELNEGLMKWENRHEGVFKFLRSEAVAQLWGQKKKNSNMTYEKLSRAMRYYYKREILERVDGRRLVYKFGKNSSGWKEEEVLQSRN
The settings on record: protein: recombinant; tags: N-terminal GST; dsDNA, one strand shown. The method, boiled down: as §1

In the next test the target is ETV1 (Homo sapiens, UniProt P50549 1-477). The following applies: protein: recombinant; tags: N-terminal GST; dsDNA, one strand shown. The gist of the method: as §1
Sequence of ETV1 (P50549 whole entry): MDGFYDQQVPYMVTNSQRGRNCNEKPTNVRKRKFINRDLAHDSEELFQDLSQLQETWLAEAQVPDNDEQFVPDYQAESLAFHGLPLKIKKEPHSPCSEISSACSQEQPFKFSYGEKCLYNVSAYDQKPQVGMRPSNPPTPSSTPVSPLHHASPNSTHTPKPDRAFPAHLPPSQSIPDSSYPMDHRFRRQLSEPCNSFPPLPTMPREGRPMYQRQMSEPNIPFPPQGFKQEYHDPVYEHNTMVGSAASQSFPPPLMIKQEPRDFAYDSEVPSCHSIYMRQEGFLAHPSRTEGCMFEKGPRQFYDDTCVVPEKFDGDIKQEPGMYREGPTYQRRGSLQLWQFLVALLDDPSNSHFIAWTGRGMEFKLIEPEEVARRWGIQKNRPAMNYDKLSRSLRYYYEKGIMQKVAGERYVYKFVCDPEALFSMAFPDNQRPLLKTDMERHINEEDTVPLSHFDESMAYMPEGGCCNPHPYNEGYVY

Sequence of ETV5 (P41161 whole entry): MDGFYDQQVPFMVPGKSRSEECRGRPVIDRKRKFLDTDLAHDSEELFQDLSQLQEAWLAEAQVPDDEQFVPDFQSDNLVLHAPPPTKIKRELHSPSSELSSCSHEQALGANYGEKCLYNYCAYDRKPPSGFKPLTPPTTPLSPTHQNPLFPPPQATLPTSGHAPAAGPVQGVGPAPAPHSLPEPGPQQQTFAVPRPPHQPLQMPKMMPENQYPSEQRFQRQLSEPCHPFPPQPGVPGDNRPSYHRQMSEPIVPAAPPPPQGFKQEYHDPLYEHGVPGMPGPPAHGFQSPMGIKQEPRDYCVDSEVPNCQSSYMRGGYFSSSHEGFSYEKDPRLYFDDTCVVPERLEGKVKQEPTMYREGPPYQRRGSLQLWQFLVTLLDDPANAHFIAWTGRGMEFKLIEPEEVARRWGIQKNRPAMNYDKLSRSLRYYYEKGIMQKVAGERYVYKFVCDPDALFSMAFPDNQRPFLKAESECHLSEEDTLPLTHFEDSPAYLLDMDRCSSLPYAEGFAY
Sequence of SPIB (Q01892 whole entry): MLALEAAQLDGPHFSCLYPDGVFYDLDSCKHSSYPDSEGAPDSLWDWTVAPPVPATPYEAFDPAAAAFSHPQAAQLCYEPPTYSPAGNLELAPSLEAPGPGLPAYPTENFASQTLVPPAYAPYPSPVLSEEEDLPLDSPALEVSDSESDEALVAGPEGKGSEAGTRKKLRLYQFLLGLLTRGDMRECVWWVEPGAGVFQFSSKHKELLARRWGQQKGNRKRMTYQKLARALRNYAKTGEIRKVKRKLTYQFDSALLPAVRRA
Sequence of ELF1 (P32519 whole entry): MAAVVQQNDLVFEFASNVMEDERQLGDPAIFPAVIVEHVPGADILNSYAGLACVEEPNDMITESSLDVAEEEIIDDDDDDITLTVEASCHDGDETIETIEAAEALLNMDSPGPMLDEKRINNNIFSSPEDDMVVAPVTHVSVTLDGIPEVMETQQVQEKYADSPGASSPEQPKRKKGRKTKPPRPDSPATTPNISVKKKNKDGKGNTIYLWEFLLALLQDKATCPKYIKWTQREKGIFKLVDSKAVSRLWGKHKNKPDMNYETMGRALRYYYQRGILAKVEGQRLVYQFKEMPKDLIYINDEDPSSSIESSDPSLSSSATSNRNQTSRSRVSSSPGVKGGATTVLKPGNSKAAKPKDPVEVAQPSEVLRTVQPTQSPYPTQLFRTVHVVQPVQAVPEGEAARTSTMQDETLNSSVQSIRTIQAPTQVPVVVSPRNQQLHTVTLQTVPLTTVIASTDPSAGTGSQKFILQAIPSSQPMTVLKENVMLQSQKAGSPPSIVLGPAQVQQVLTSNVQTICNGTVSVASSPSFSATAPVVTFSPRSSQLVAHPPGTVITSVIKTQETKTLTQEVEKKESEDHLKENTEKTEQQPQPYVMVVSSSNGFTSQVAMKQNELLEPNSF
Sequence of ELF4 (Q99607 whole entry): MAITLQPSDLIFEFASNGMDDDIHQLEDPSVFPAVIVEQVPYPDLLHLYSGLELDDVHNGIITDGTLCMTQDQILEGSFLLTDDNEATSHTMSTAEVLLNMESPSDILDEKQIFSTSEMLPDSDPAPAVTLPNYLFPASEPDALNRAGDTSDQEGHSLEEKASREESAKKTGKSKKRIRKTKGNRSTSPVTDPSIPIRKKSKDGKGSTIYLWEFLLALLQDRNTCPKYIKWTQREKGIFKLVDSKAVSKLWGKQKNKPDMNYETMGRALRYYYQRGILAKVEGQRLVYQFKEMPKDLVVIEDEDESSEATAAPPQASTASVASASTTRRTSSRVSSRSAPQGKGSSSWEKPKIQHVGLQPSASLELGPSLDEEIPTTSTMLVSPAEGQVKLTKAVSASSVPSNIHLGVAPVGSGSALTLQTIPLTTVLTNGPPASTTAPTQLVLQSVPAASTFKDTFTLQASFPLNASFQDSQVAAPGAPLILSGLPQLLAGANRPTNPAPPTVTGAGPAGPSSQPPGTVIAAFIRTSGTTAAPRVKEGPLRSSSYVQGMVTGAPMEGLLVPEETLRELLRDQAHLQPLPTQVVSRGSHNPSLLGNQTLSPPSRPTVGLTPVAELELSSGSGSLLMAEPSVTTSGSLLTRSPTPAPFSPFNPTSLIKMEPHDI
Sequence of HSF1 (Q00613 whole entry): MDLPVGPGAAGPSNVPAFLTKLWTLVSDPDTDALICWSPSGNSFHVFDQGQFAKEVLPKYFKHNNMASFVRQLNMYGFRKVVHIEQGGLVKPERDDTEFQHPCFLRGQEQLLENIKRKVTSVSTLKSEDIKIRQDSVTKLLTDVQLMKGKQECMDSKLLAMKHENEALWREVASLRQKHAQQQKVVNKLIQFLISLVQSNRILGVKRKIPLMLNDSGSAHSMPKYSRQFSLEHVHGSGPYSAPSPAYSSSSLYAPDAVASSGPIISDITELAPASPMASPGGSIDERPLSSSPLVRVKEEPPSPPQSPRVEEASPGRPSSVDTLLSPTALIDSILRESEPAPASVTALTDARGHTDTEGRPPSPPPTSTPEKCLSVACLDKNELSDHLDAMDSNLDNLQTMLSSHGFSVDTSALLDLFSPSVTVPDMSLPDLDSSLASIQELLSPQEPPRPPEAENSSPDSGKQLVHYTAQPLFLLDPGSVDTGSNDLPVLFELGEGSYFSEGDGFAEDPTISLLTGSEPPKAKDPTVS

As for CACTGG, the binding signal in the test with FLI1 is 1.15 fold enrichment (6-mer frequency, TF over GST control); in the test with ELK1 it was 1.07 fold enrichment (6-mer frequency, TF over GST control); with GABPA it was 1.15 fold enrichment (6-mer frequency, TF over GST control); in the test with ERG, 1.12 fold enrichment (6-mer frequency, TF over GST control); with ELF1, 1.17 fold enrichment (6-mer frequency, TF over GST control); in the test with EHF, 1.05 fold enrichment (6-mer frequency, TF over GST control). Further, the binding signal with SPI1 is 1.03 fold enrichment (6-mer frequency, TF over GST control); with SPIB, 1.11 fold enrichment (6-mer frequency, TF over GST control); with ELK3 it was 1.02 fold enrichment (6-mer frequency, TF over GST control); with FEV, 1.07 fold enrichment (6-mer frequency, TF over GST control); in the test with ETV5, 1.13 fold enrichment (6-mer frequency, TF over GST control); with HSF1, 1.16 fold enrichment (6-mer frequency, TF over GST control). For the same sequence, the binding signal in the test with SPIC is 1.24 fold enrichment (6-mer frequency, TF over GST control); with ELF4, 1.04 fold enrichment (6-mer frequency, TF over GST control); with ELK4 it was 1.05 fold enrichment (6-mer frequency, TF over GST control); with ETV2, 1.22 fold enrichment (6-mer frequency, TF over GST control); with ELF3, 1.11 fold enrichment (6-mer frequency, TF over GST control); in the test with ETV1, 1.22 fold enrichment (6-mer frequency, TF over GST control).
